Consider 20 compounds from PubChem BioAssay (Tox21).

Results filed as inconclusive are left out. A call without a number means that no potency is given here. Calls of active or inactive are those of the source. The call rests on the fitted dose curve.

This experiment is described as follows: qHTS assay to identify small molecule antagonists of the estrogen receptor alpha (ER-alpha) signaling pathway using the BG1 cell line (AID 743080).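 Further: BG1 cells stimulated with 17beta-estradiol alongside compound; nearly all actives have a fitted effect of over 25% in size.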 As to conditions: BG1Luc4E2 ERE-luciferase antagonist mode, luminescence; series mostly up to 70.3 µM. In a few lines:
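BG1-Luc-4E2 cells (endogenous full-length ER-alpha, stable 4×ERE-luciferase) were starved 5 days in phenol-red-free medium with 10% charcoal-stripped FBS, plated 24 h, then given compound plus 17beta-estradiol for 21.5 h at 37 C; ONE-Glo luminescence read after 30 min.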
As for `O=S1(=O)CCCO1`, the Potency result was “inactive”. Turning to `CCOC(=O)C(C)Oc1ccc(Oc2cnc3cc(Cl)ccc3n2)cc1` (stereo not given), the Potency result was “inactive”.

As for `COC(=O)CC(=O)OC`, the Potency entry was “inactive”. With `C=C[Si](OCCOC)(OCCOC)OCCOC` the entry was “inactive”; with `CN(C)/N=N/c1nc[nH]c1C(N)=O`, “inactive”; with `c1ccc2c(c1)[nH]c1ccccc12`, “inactive”. As to `CCCCCCC(C)O` (stereo not given), the Potency entry was “inactive”. With `CCC/C=C/C=O` the entry was “inactive”. With `CCCCCCCCCCCCO` the entry was “inactive”. With `CC(C)[N+](C)(CCOC(=O)C1c2ccccc2Oc2ccccc21)C(C)C` the entry was “inactive”.

With `C/C=C/C(=O)N(CC)c1ccccc1C`, the Potency entry is “inactive”. With `COC(=O)c1ccc(C)cc1` the entry was “inactive”; with `CCc1cccc2c3c([nH]c12)C(CC)(CC(=O)O)OCC3` (stereo not given), “inactive”; with `CCCCCCCCCCCCCO`, “inactive”. The same measure for `CC(C)=CCO`: “inactive”. With `CC(=O)Oc1c(C)c(C)c2c(c1C)CC[C@@](C)(CCC[C@H](C)CCC[C@H](C)CCCC(C)C)O2` the entry was “inactive”. For `Cc1ccc(C(C)(C)C)cc1`, the Potency entry was “inactive”. With `CCO[Si](CCCNC(N)=O)(OCC)OCC` the entry was “inactive”; with `OC[C@H]1O[C@@H]2O[C@H]3[C@H](O)[C@@H](O)[C@@H](O[C@H]4[C@H](O)[C@@H](O)[C@@H](O[C@H]5[C@H](O)[C@@H](O)[C@@H](O[C@H]6[C@H](O)[C@@H](O)[C@@H](O[C@H]7[C@H](O)[C@@H](O)[C@@H](O[C@H]1[C@H](O)[C@H]2O)O[C@@H]7CO)O[C@@H]6CO)O[C@@H]5CO)O[C@@H]4CO)O[C@@H]3CO`, “inactive”; with `CC1(C)O[C@@H]2C[C@H]3[C@@H]4C[C@H](F)C5=CC(=O)C=C[C@]5(C)[C@@]4(F)[C@@H](O)C[C@]3(C)[C@]2(C(=O)CO)O1`, “inactive”.
